Measured values taken from PubChem BioAssay (NCI).
This is part of a sample that, as a whole, favours compounds with a hit. Of some 83,000 tested, about 20% had one in any assay.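 Activity criterion: percent growth below 10, measured after cells in 96-well plates were exposed to a single compound concentration for 48 hours.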 Unmarked numbers belong to inactive results. Activity calls are given as the source filed them.

These molecules were tested on DU-145 prostate (assay: NCI-60 one-dose screen, 48 h (100 = growth as untreated, 0 = no growth, -100 = all killed)). Conditions: 10 µM unless noted.

**Q.** For `CCOC(=O)C(=Cc1c(-c2ccccc2)[nH]c2ccccc12)C(=O)OCC`, which growth is on record?
**A.** 58.7%

**Q.** For `COc1ccc(C2=NN(c3ccc(S(N)(=O)=O)cc3)C(c3ccc(Cl)cc3)C2)c(O)c1` (centres undefined), which growth is on record?
**A.** 99.2%

**Q.** Which growth does the source give for `CCOC(=O)C1=C(C)n2nc(CC#N)c(C#N)c2NC1c1ccc(Cl)cc1` (centres undefined) here?
**A.** 97.2%

**Q.** How did the growth turn out when `CCOC(=O)c1sc(/N=C2\NC(=O)/C(=C/c3ccc(N4CCN(C)CC4)cc3)S2)nc1C` was run?
**A.** 97.3%

**Q.** How did the growth turn out when `CC(C)NS(=O)(=O)c1cccc(-c2ccc3c(=O)n(CCCN)c4c(c3c2)C(=O)c2ccccc2-4)c1` was run?
**A.** 107%

**Q.** How did the growth turn out when `COc1cc2nc3c(=O)n(CCN(C)C)cnn3c(=O)c2cc1OC` was run?
**A.** 108%

**Q.** How did the growth turn out when `COc1ccc(/C(=N\O)c2cc(C)c(OC)c(C)c2)cc1O` was run?
**A.** 29.4%

**Q.** Which growth does the source give for `COc1cc(C2=NN(c3ccccc3)C(c3cccc(Nc4ccnc5cc(C(F)(F)F)ccc45)c3)C2)cc(OC)c1OC` (centres undefined) here?
**A.** 93.6%

**Q.** How did the growth turn out when `Nc1c(C(=O)Nc2ccccn2)sc2nc3c(cc12)CCCC3` was run?
**A.** 72%

**Q.** Which growth does the source give for `COc1ccc(-c2cc(-c3nnc(SCC(=O)Nc4ccc(C(C)=O)cc4)o3)c3ccccc3n2)cc1` here?
**A.** 6.34% (active)

**Q.** For `Nc1c(C(=O)Nc2ccccn2)sc2nc3c(cc12)CCCCC3`, which growth is on record?
**A.** 12.2%

**Q.** How did the growth turn out when `Sc1cccc2cccnc12` was run?
**A.** 27.1%

**Q.** Which growth does the source give for `C=CCn1c(SCC(=O)Nc2ccc(C(=O)/C=C/c3cc(OC)c(OC)c(OC)c3)cc2)nnc1-c1ccc(Cl)cc1` here?
**A.** 10.8%

**Q.** How did the growth turn out when `O=C(/C(=C\c1c(-c2ccccc2)[nH]c2ccccc12)S(=O)(=O)c1ccccc1)c1ccccc1` was run?
**A.** 68.5%

**Q.** `COc1ccc2[nH]c(=O)c(/C=C/C(=O)/C=C/c3ccc(O)c(OC)c3)cc2c1` was tested. Which growth did it give?
**A.** 8.26% (active)

**Q.** For `COc1cc(-c2cn(-c3ccc(Cl)c(Cl)c3)c(=O)[nH]2)cc(OC)c1OC`, which growth is on record?
**A.** 100%

**Q.** Which growth does the source give for `Cc1cc(C)c2nc(Nc3nc(C)c(C)c(=O)[nH]3)nc(C)c2c1` here?
**A.** 19.1%

**Q.** With `COc1ccc2cc(/C=C3\N=C(c4cc(OC)c(OC)c(OC)c4)OC3=O)c(OC)nc2c1` as the molecule, how does the growth read?
**A.** 110%

**Q.** `COC(=O)/C=C1\SC(=Nc2cccc(OC)c2)N(CCc2c[nH]c3ccccc23)C1=O` was tested. Which growth did it give?
**A.** 69.3%

**Q.** For `O=C1Nc2ccc(Br)cc2/C1=N\N=C/c1cn(Cc2ccccc2)c2ccccc12`, which growth is on record?
**A.** 95.7%

**Q.** With `COc1cc(-c2nn(-c3ccc(Br)cc3)cc2CO)ccc1O` as the molecule, how does the growth read?
**A.** 93.6%

**Q.** With `CCCCc1ccc(N=Nc2ccc(OCC[N+](C)(C)C)cc2)cc1` as the molecule, how does the growth read?
**A.** 60.5%

**Q.** Which growth does the source give for `CCN1CCN(c2ccc(NC(=O)Nc3nc4ccc(-c5ccccc5OC)cc4s3)cc2)CC1` here?
**A.** -84.4% (active)

**Q.** For `C=C(C)[C@@H]1CC[C@]2(C(=O)O)CC[C@]3(C)[C@H](CC[C@@H]4[C@@]5(C)C[C@@H](CC#Cc6ccccc6C)C(=O)C(C)(C)[C@@H]5CC[C@]43C)[C@@H]12`, which growth is on record?
**A.** 34.4%

**Q.** `CCSc1ccc(C2C(Br)C(=O)N2c2cc(OC)c(OC)c(OC)c2)cc1` (centres undefined) was tested. Which growth did it give?
**A.** 12.3%

**Q.** `CCCCc1nc(Cl)c(C2CC(c3ccc(Cl)cc3)=NN2c2cc(Cl)cc(Cl)c2)[nH]1` (centres undefined) was tested. Which growth did it give?
**A.** 40.8%

**Q.** With `C=C(C)[C@@H]1CC[C@]2(C(=O)OCCOCCOCC[P+](c3ccccc3)(c3ccccc3)c3ccccc3)CC[C@]3(C)[C@H](CC[C@@H]4[C@@]5(C)CC[C@H](C)C(C)(C)[C@@H]5CC[C@]43C)[C@@H]12` as the molecule, how does the growth read?
**A.** -92.1% (active)

**Q.** `O=C1[C@@H](OS(=O)(=O)CC(F)(F)F)[C@H](c2ccc(F)cn2)N1c1cc2c3ccccc3ccc2c2ccccc12` was tested. Which growth did it give?
**A.** 84.5%

**Q.** Which growth does the source give for `CCOC(=O)c1c(C)nc2c(c1N)/C(=C/c1cccs1)C(=O)N2Cc1ccccc1` here?
**A.** 62%

**Q.** Which growth does the source give for `C=CCn1c(SCC(=O)Nc2ccc(C(=O)/C=C/c3ccc(Cl)cc3)cc2)nnc1-c1cc(OC)c(OC)c(OC)c1` here?
**A.** 100%

**Q.** Which growth does the source give for `O=C1NN(c2ccccc2)C(c2ccc3c(c2)OCO3)N2CCC[C@@H]12` (some centres undefined) here?
**A.** 101%

**Q.** For `Cc1cnc(SCc2ccc(Cl)cc2Cl)nc1Nc1ccc(Cl)c(Cl)c1`, which growth is on record?
**A.** 95.1%

**Q.** With `O=C(O)c1cn(C2CC2)c2cc(N3CCN(C(=O)CSc4nnc(-c5ccc(Cl)cc5)n4-c4ccccc4)CC3)c(F)cc2c1=O` as the molecule, how does the growth read?
**A.** 108%

**Q.** With `N#Cc1ccc(C2C3=C(CCCC3=O)OC3=C2C(=O)c2ccccc2C3=O)cc1` (centres undefined) as the molecule, how does the growth read?
**A.** 86.8%

**Q.** How did the growth turn out when `COc1ccc2c(c1)OC13Oc4cc(OC)ccc4C=C1CCCCC3=C2` was run?
**A.** 104%

**Q.** Which growth does the source give for `C=C1C(=O)O[C@H]2[C@H]1CC/C(COC(=O)/C=C/c1cccnc1)=C\CC[C@@]1(C)O[C@@H]21` here?
**A.** 13.1%

**Q.** For `COC1=CC2C=C(C3N(c4ccccc4)NC(=O)[C@@H]4CCCN34)C(=O)NC2C=C1` (some centres undefined), which growth is on record?
**A.** 112%

The molecules below were run on K-562 leukemia in the same assay as above. Conditions: 10 µM unless noted.

**Q.** With `CCOC(=O)C(=Cc1c(-c2ccccc2)[nH]c2ccccc12)C(=O)OCC` as the molecule, how does the growth read?
**A.** -6.49% (active)

**Q.** For `COc1ccc(C2=NN(c3ccc(S(N)(=O)=O)cc3)C(c3ccc(Cl)cc3)C2)c(O)c1` (centres undefined), which growth is on record?
**A.** 23%

**Q.** With `CCOC(=O)C1=C(C)n2nc(CC#N)c(C#N)c2NC1c1ccc(Cl)cc1` (centres undefined) as the molecule, how does the growth read?
**A.** 115%

**Q.** How did the growth turn out when `CCOC(=O)c1sc(/N=C2\NC(=O)/C(=C/c3ccc(N4CCN(C)CC4)cc3)S2)nc1C` was run?
**A.** 95.2%

**Q.** Which growth does the source give for `CC(C)NS(=O)(=O)c1cccc(-c2ccc3c(=O)n(CCCN)c4c(c3c2)C(=O)c2ccccc2-4)c1` here?
**A.** 88.3%

**Q.** With `COc1cc2nc3c(=O)n(CCN(C)C)cnn3c(=O)c2cc1OC` as the molecule, how does the growth read?
**A.** 125%

**Q.** For `COc1ccc(/C(=N\O)c2cc(C)c(OC)c(C)c2)cc1O`, which growth is on record?
**A.** 12%

**Q.** `COc1cc(C2=NN(c3ccccc3)C(c3cccc(Nc4ccnc5cc(C(F)(F)F)ccc45)c3)C2)cc(OC)c1OC` (centres undefined) was tested. Which growth did it give?
**A.** 68.2%

**Q.** `Nc1c(C(=O)Nc2ccccn2)sc2nc3c(cc12)CCCC3` was tested. Which growth did it give?
**A.** 14.1%

**Q.** How did the growth turn out when `COc1ccc(-c2cc(-c3nnc(SCC(=O)Nc4ccc(C(C)=O)cc4)o3)c3ccccc3n2)cc1` was run?
**A.** 35.2%

**Q.** With `Nc1c(C(=O)Nc2ccccn2)sc2nc3c(cc12)CCCCC3` as the molecule, how does the growth read?
**A.** 7.25% (active)

**Q.** Which growth does the source give for `Sc1cccc2cccnc12` here?
**A.** 9% (active)

**Q.** `C=CCn1c(SCC(=O)Nc2ccc(C(=O)/C=C/c3cc(OC)c(OC)c(OC)c3)cc2)nnc1-c1ccc(Cl)cc1` was tested. Which growth did it give?
**A.** 9.24% (active)

**Q.** With `O=C(/C(=C\c1c(-c2ccccc2)[nH]c2ccccc12)S(=O)(=O)c1ccccc1)c1ccccc1` as the molecule, how does the growth read?
**A.** 8% (active)

**Q.** Which growth does the source give for `COc1ccc2[nH]c(=O)c(/C=C/C(=O)/C=C/c3ccc(O)c(OC)c3)cc2c1` here?
**A.** 4.67% (active)

**Q.** Which growth does the source give for `COc1cc(-c2cn(-c3ccc(Cl)c(Cl)c3)c(=O)[nH]2)cc(OC)c1OC` here?
**A.** 84.3%

**Q.** For `Cc1cc(C)c2nc(Nc3nc(C)c(C)c(=O)[nH]3)nc(C)c2c1`, which growth is on record?
**A.** 12.2%

**Q.** Which growth does the source give for `COc1ccc2cc(/C=C3\N=C(c4cc(OC)c(OC)c(OC)c4)OC3=O)c(OC)nc2c1` here?
**A.** 90.1%

**Q.** Which growth does the source give for `COC(=O)/C=C1\SC(=Nc2cccc(OC)c2)N(CCc2c[nH]c3ccccc23)C1=O` here?
**A.** 40.8%

**Q.** Which growth does the source give for `O=C1Nc2ccc(Br)cc2/C1=N\N=C/c1cn(Cc2ccccc2)c2ccccc12` here?
**A.** 67.4%

**Q.** With `COc1cc(-c2nn(-c3ccc(Br)cc3)cc2CO)ccc1O` as the molecule, how does the growth read?
**A.** 74.2%

**Q.** Which growth does the source give for `CCCCc1ccc(N=Nc2ccc(OCC[N+](C)(C)C)cc2)cc1` here?
**A.** 44.5%

**Q.** Which growth does the source give for `CCN1CCN(c2ccc(NC(=O)Nc3nc4ccc(-c5ccccc5OC)cc4s3)cc2)CC1` here?
**A.** -67.4% (active)

**Q.** Which growth does the source give for `C=C(C)[C@@H]1CC[C@]2(C(=O)O)CC[C@]3(C)[C@H](CC[C@@H]4[C@@]5(C)C[C@@H](CC#Cc6ccccc6C)C(=O)C(C)(C)[C@@H]5CC[C@]43C)[C@@H]12` here?
**A.** 14%

**Q.** With `CCSc1ccc(C2C(Br)C(=O)N2c2cc(OC)c(OC)c(OC)c2)cc1` (centres undefined) as the molecule, how does the growth read?
**A.** 8.26% (active)

**Q.** Which growth does the source give for `CCCCc1nc(Cl)c(C2CC(c3ccc(Cl)cc3)=NN2c2cc(Cl)cc(Cl)c2)[nH]1` (centres undefined) here?
**A.** 76.5%

**Q.** `C=C(C)[C@@H]1CC[C@]2(C(=O)OCCOCCOCC[P+](c3ccccc3)(c3ccccc3)c3ccccc3)CC[C@]3(C)[C@H](CC[C@@H]4[C@@]5(C)CC[C@H](C)C(C)(C)[C@@H]5CC[C@]43C)[C@@H]12` was tested. Which growth did it give?
**A.** -65.7% (active)

**Q.** For `O=C1[C@@H](OS(=O)(=O)CC(F)(F)F)[C@H](c2ccc(F)cn2)N1c1cc2c3ccccc3ccc2c2ccccc12`, which growth is on record?
**A.** 44.5%

**Q.** With `CCOC(=O)c1c(C)nc2c(c1N)/C(=C/c1cccs1)C(=O)N2Cc1ccccc1` as the molecule, how does the growth read?
**A.** 34.7%

**Q.** With `C=CCn1c(SCC(=O)Nc2ccc(C(=O)/C=C/c3ccc(Cl)cc3)cc2)nnc1-c1cc(OC)c(OC)c(OC)c1` as the molecule, how does the growth read?
**A.** 83.8%

**Q.** For `O=C1NN(c2ccccc2)C(c2ccc3c(c2)OCO3)N2CCC[C@@H]12` (some centres undefined), which growth is on record?
**A.** 93.8%

**Q.** For `Cc1cnc(SCc2ccc(Cl)cc2Cl)nc1Nc1ccc(Cl)c(Cl)c1`, which growth is on record?
**A.** 69.3%

**Q.** For `O=C(O)c1cn(C2CC2)c2cc(N3CCN(C(=O)CSc4nnc(-c5ccc(Cl)cc5)n4-c4ccccc4)CC3)c(F)cc2c1=O`, which growth is on record?
**A.** 96.1%

**Q.** How did the growth turn out when `N#Cc1ccc(C2C3=C(CCCC3=O)OC3=C2C(=O)c2ccccc2C3=O)cc1` (centres undefined) was run?
**A.** 40.3%

**Q.** `COc1ccc2c(c1)OC13Oc4cc(OC)ccc4C=C1CCCCC3=C2` was tested. Which growth did it give?
**A.** 88.7%

**Q.** With `C=C1C(=O)O[C@H]2[C@H]1CC/C(COC(=O)/C=C/c1cccnc1)=C\CC[C@@]1(C)O[C@@H]21` as the molecule, how does the growth read?
**A.** 6.99% (active)

**Q.** How did the growth turn out when `COC1=CC2C=C(C3N(c4ccccc4)NC(=O)[C@@H]4CCCN34)C(=O)NC2C=C1` (some centres undefined) was run?
**A.** 93.3%
